Test results published in PubChem BioAssay (NCI).
Compounds without any hit were thinned out: in the full panel of roughly 83,000, 20% have a hit.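 Results are percent growth after 48 hours of single-concentration exposure. 100 means growth as in untreated cells, lower positive values show inhibition; negative values down to -100 show cell death.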 Values without a mark were called inactive. Activity calls are given as the source filed them. The calls were made as follows: active = growth percent below 10; inactive = the rest.

Assays:
Assay in all cases: NCI-60 one-dose screen, 48 h (100 = growth as untreated, 0 = no growth, -100 = all killed)
Details in all cases: 10 µM unless noted
[1] = test system: DU-145 prostate
[2] = test system: K-562 leukemia
[3] = test system: MALME-3M melanoma
[4] = test system: RXF 393 renal
[5] = test system: SF-295 CNS
[6] = test system: SF-539 CNS
[7] = test system: UACC-257 melanoma
[8] = test system: M14 melanoma
[9] = test system: MDA-MB-231 breast
[10] = test system: SF-268 CNS

| Compound | growth [1] | growth [2] | growth [3] | growth [4] | growth [5] | growth [6] | growth [7] | growth [8] | growth [9] | growth [10] |
| --- | --- | --- | --- | --- | --- | --- | --- | --- | --- | --- |
| C=CCSc1nnc(-c2ccc(C(C)(C)C)cc2)n1-c1cccc(C(F)(F)F)c1 | 54.3% | 20.3% | 66.1% | 18.1% | 29.3% | 69.5% | 48.5% | 45.3% | – | – |
| O=C(/C=C/c1ccc(B(O)O)cc1)/C=C/c1ccc(B(O)O)cc1 | 64.4% | 12.9% | – | 10.2% | 89.8% | 21.6% | 51.9% | 20.5% | 38.6% | 59.2% |
| CC(C)c1c(C(=O)Nc2ccccc2)c(-c2ccccc2)c(-c2ccc(F)cc2)n1CC[C@@H]1CC=CC(=O)O1 | 26.3% | – | 8.81% (active) | -84.5% (active) | 82.3% | -18.5% (active) | 16.9% | -11.2% (active) | -25.6% (active) | -33.3% (active) |
| Cc1ccc(S(=O)(=O)N(CCc2ccc(Cl)cc2)S(=O)(=O)c2ccc(C)cc2)cc1 | 105% | 70% | 93% | – | – | 96.8% | 92.4% | 106% | 108% | 99.8% |
| O=C(Nc1cccc2c1C(=O)c1cccc(Nc3cccc4c3C(=O)c3cccc(NC(=O)c5ccccc5)c3C4=O)c1C2=O)c1ccccc1 | 120% | 116% | 120% | 120% | 100% | 109% | 103% | 104% | – | 110% |
| CCN(CC)CCCNc1cccc2c(SCc3ccccc3)ccnc12 | -22.8% (active) | -63% (active) | -84.3% (active) | 88.4% | 61% | 81.4% | 88.1% | -47.4% (active) | – | 23.9% |
| CCCCN(CC)CCCCCCCCCCN1CCCc2cc(OC)ccc21 | 48.5% | -38.7% (active) | -28.6% (active) | 92.7% | 43.5% | 93.1% | 103% | 88.2% | – | 49.7% |
| O=[N+]([O-])c1cccc(C2CC(c3ccccc3)=Nc3ccccc3S2)c1 (stereo not given) | 89.6% | 12.2% | 89.3% | – | – | 108% | 99.6% | 102% | 97.3% | 91.4% |
| CCCCCCCCCCCCN1CCCC(C)C1 (stereo not given) | 95.2% | 19.2% | 107% | – | – | 86.4% | 88.3% | 82.7% | 55.8% | 89.7% |
| N=S(=O)(NC(=O)c1ccc(Cl)cc1Cl)c1ccc(Br)s1 (stereo not given) | 105% | 107% | – | 91.7% | 89.6% | 91.7% | 98.2% | 99.8% | 98.2% | 99.8% |
| Cc1cc(Nc2nc(N3CCOCC3)nc3ccccc23)n[nH]1 | 75.2% | 56.3% | 66.4% | – | 73.4% | – | 76% | 45.8% | 84.9% | 63.8% |
| Cc1cc2c(cc1C)NC1=C(N2)OC(c2c3ccccc3cc3ccccc23)C1=O (stereo not given) | 16.7% | 9.62% (active) | 13.9% | 24.2% | -1.93% (active) | -21.9% (active) | 65.5% | 10% | – | 39.3% |
| N#Cc1ccc(NC(=O)Nc2ccc(Cc3ccc(NC(=O)Nc4ccc(C#N)cc4)cc3)cc2)cc1 | 40.5% | 11.5% | 27.5% | 51.4% | 12.1% | 50.7% | 26.3% | 37.2% | – | 44.5% |
| CCN(CC)CC(C)(C)C(=O)/C=C/c1ccccc1 | 8.96% (active) | 6.77% (active) | 37.4% | 30.3% | 87.6% | 28.8% | 65.9% | 31.9% | – | 91.3% |
| CN1Cc2c(cc(CN3CCCCC3)n2C)C(c2ccc(Br)cc2)C1 (stereo not given) | 96.5% | 34.9% | 22.8% | 74.8% | 81.3% | 76.1% | 13.4% | 14.1% | – | 92.6% |
| CCc1ccccc1NC(=O)c1sc2nc3c(cc2c1N)C(=O)CCC3 | 2.55% (active) | 11% | 60.8% | – | -3.21% (active) | -1.47% (active) | 65% | 15.1% | 36.6% | 40.4% |
| CCCN(CCC)CN(CCC)CCC | 106% | 95.6% | 97.6% | 98.2% | 107% | 102% | 100% | 102% | – | 102% |
| CCCCN(CCCC)CCC(C)(O)c1cc2ccccc2c2ccccc12 (stereo not given) | 75% | 15.7% | 30.7% | 87.8% | 79.8% | 103% | 82.8% | 90.7% | – | 57.3% |
| Cc1cc(Nc2nc(N3CCN(C)CC3)nc3ccccc23)n[nH]1 | 88% | 57% | 69% | – | 74.4% | 76.3% | 82.9% | 50.8% | 83.2% | 67% |
| COc1cccc(/C=C2/C(=O)N(Cc3ccco3)SC2=S)c1OC | 102% | 51.2% | 98.8% | – | – | 102% | 89.6% | 105% | 100% | 99% |
| Cc1ccc2c(NCCCN(C)C)c3c(C)nn(C)c3nc2c1 | – | 9.48% (active) | – | – | – | – | – | – | – | – |
